# Inconclusive results are not listed. Where a call stands in place of a potency, no number is given. Calls of active or inactive are those of the source. Calls come from the whole dose curve; as a rule, active = well fitted curve in the direction sought with a large enough effect; inconclusive = small, poorly fitted or top-dose-only effect, or another doubt; inactive = no such curve, though single readings can be large; an effect the other way counts as inactive or inconclusive.
# Columns and labels:
# [1] = P-glycoprotein substrates identified in KB-8-5-11 adenocarcinoma cell line, qHTS therapeutic library screen (AID 1346987); note: series mostly up to about 44 µM; nearly all actives have a fitted effect of over 65% in size
# In short: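 KB-8-5-11: colchicine-selected sub-line of KB-3-1 over-expressing P-gp; assay medium lacked colchicine. 72 h drug exposure at 37 degree C, CellTiter-Glo.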
# [2] = biological target: Glutathione peroxidase 1 (Homo sapiens) (UniProt P07203); test: Primary qHTS Assay for Inhibitors of Recombinant Selenoprotein Glutathione Peroxidase 1 (GPX1) (AID 1845191); note: nearly all actives have a fitted effect of over 65% in size
# Glutathione peroxidase 1 (Homo sapiens), sequence (P07203 whole entry, looked up): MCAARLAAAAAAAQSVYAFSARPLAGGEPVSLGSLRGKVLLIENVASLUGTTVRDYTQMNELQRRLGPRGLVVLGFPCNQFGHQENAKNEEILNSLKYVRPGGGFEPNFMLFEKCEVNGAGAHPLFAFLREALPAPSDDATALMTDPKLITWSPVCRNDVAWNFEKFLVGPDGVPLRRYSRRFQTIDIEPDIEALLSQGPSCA
# In short: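 GR-coupled assay: compounds preincubated 30 min at room temperature with GPX1, then reaction started with CHP; final 10 nM GPX1, 1 mM GSH, 0.5 mM CHP, 0.5 mM NADPH, 100 nM GR, 0.01% BSA, pH 7.5 Tris buffer. NADPH fluorescence (340/450 nm) read at 0 and 15 min.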
# [3] = Primary qHTS for inhibitors of nuclear receptor binding SET domain protein 2 (NSD2) in an isogenic RCH-ACV NSD2 p.E1099K mutant (9B) (AID 1645876); note: potency is the fitted concentration of half-maximal effect; nearly all actives have a fitted effect of over 70% in size
# [4] = Primary qHTS for inhibitors of nuclear receptor binding SET domain protein 2 (NSD2) in an RCH-ACV wild type WT cells (2C) (AID 1645877); note: potency is the fitted concentration of half-maximal effect; nearly all actives have a fitted effect of over 70% in size
Compound,Potency [1],Potency [2],Potency [3],Potency [4]
CNC(=O)c1ccc(-c2cnc3cnc(C(=O)N(C)c4ccc(Cl)cc4)cn23)cc1,inactive,inactive,,
O=C(c1ccc(-c2ccc(Cl)cc2)o1)N(Cc1ccccn1)c1ccc(N2CCNCC2)cc1,inactive,inactive,13 µM (active),16.4 µM (active)

# From PubChem BioAssay (NCATS)
